About 17,000 (5.5%) of roughly 310,000 compounds were called active. Not shown: some 11% with an inconclusive outcome. This excerpt belongs to a sample that is enriched for actives. A number with no mark means an inactive call. The call rests on the fitted dose curve; in most records, active means well fitted inhibition curve with a large enough effect; inconclusive means small, poorly fitted or top-dose-only effect, or effect the other way; inactive means no such curve, though single readings can be large or run the other way.
Biological target: Nuclear receptor ROR-gamma (Mus musculus) (UniProt P51450)
Sequence (P51450 whole entry, looked up): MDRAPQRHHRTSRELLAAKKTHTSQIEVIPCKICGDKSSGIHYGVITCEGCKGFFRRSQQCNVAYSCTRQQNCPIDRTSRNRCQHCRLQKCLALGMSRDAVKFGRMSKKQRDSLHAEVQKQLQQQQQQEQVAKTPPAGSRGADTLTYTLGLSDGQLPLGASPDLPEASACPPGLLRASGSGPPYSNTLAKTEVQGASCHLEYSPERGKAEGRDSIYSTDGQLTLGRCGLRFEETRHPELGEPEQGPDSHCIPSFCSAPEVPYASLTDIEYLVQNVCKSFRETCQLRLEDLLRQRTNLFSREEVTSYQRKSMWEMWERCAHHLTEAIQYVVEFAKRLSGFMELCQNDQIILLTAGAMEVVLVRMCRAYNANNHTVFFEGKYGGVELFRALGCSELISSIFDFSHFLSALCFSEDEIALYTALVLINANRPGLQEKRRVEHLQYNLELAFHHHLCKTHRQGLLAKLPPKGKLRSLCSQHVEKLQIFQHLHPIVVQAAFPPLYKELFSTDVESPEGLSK
Test: qHTS for inhibitors of ROR gamma transcriptional activity; further: nearly all actives have a fitted effect of over 60% in size
Conditions: Drosophila S2 Gal4-RORgamma UAS-luciferase reporter, 20 h; series mostly up to 53.6 µM; activity change, negative = inhibition: at the top concentration
Procedure, shortened: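 Drosophila S2 cells stably expressing Gal4-DBD/mouse RORγ fusion under metallothionein promoter plus UAS-luciferase; compound 1 h, then 700 uM CuSO4 induction for 20 h at ambient temperature; inhibition read as reduced luminescence.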
On the % scale 0 is the no-effect control and ±100 the full control effect; potency means the concentration at half of the fitted maximal effect.

Compound | activity change, negative = inhibition | Potency
COc1cc(C(=O)Nc2cc(C(F)(F)F)ccc2N2CCOCC2)ccc1O | 18.1% | –
O=C(CN1CCN(c2ccccn2)CC1)Nc1ccc(Br)cc1 | 6% | –
Cc1ccc(S(=O)(=O)NCC(=O)Nc2ccc3c(c2)OCCO3)cc1 | -2.15% | –
O=C(c1ccco1)N1CCN(C(=O)c2cc(-c3ccccc3F)no2)CC1 | 28.9% | –
C/C(=N\NC(=O)c1cc(-c2ccc(O)cc2)nc2ccccc12)c1cccnc1 | -37.7% | –
COc1cc(/C=N/n2c(C)n[nH]c2=S)ccc1OCc1ccccc1 | – | 6.31 µM (active)
CCOC(=O)C/C(C)=N\Nc1ccc([N+](=O)[O-])cc1[N+](=O)[O-] | 9.42% | –
O=C(O)C1CCCN1S(=O)(=O)c1ccc(Br)cc1 (centres undefined) | 6.41% | –
COc1ccc(C)cc1N(CC(=O)NC(C)c1ccccc1)S(C)(=O)=O (centres undefined) | 16.1% | –
Cc1ccc(C(=O)Cn2cccn2)cc1 | 0.557% | –
C/C(=N\NC(=S)NC(C)C)c1ccc(C(C)(C)C)cc1 | – | 1 µM (active)
COC(=O)Cn1cc(C(=O)c2cccs2)c2ccccc21 | 23.9% | –
Cc1ccc(-c2ccc(/C=N/NC(=O)CN3CCOCC3)o2)cc1[N+](=O)[O-] | -112% | –
COc1ccc(O)c(/C=N/N=C/c2cccc([N+](=O)[O-])c2)c1 | -10.9% | –
O=C(CCCN1CCc2[nH]c3ccc(F)cc3c2C1)c1ccc(F)cc1 | -24.2% | –
Cc1cc(C)c2c(-c3ccc(F)cc3)c(C#N)c(=O)n(C)c2n1 | -20% | –
CCc1ccc(C(=O)NC(=S)Nc2ccccc2N2CCOCC2)cc1 | – | 3.55 µM (active)
Cc1nc(-c2ccc(Cl)cc2)sc1C(=O)NN | -2.42% | –
CCS(=O)(=O)N1CCC(N2CCN(c3ccccc3)CC2)CC1 | 5.83% | –
Cc1nn(-c2ccccc2)c2c1c(C)c(CCC(=O)NCC1CCCO1)c(=O)n2C (centres undefined) | -11.4% | –
Cc1ccccc1NC(=S)Nc1cccc([N+](=O)[O-])c1 | -34% | –
O=c1c(-c2ccc(F)cc2)nc2cnc(N3CCNCC3)nc2n1Cc1cccs1 | -5.47% | –
COc1ccc(-n2nnnc2-c2nc3ccccc3s2)cc1 | – | 12.6 µM (active)

Compound | activity change, negative = inhibition | Potency
O=C(N/N=C/c1ccccn1)C12CC3CC(CC(C3)C1)C2 | – | 2.82 µM (active)
Cc1cc(-c2n[nH]c(=S)n2-c2ccc(C)c(C)c2)no1 | 6.4% | –
COc1ccc(N2CCN(C(=O)Cn3cnc4sc(C)c(S(=O)(=O)N5CCOCC5)c4c3=O)CC2)cc1 | 6.53% | –
O=S(=O)(Cc1nnnn1-c1ccc(Br)cc1)c1ccc(F)cc1 | 34.9% | –
Cc1occc1C(=O)NNC(=S)NCC(C)C | -19.8% | –
Cc1ccccc1OCC(=O)Nc1nnc(S(=O)(=O)N2CCCC2)s1 | 14.6% | –
CCN(CC)CC(=O)Nc1sc2c(c1C(=O)c1ccccc1C)CCC2 | – | 7.08 µM (active)
CCOC(=O)CNC(=O)CSc1nnc(COc2ccc(Cl)cc2)n1CC | – | 7.94 µM (active)
COc1ccccc1NC(=O)Nc1nnc(Cc2ccc(F)cc2)s1 | 7.65% | –
Cc1cc(NC(=O)CN2CCCC(C)C2)n(-c2nc3ccccc3s2)n1 (centres undefined) | – | 1.58 µM (active)
Cc1cccc(C(=O)OCC(=O)NCC(C)C)c1O | 39% | –
CC1CCN(C(=O)Cn2nnnc2CN2CCOCC2)CC1 | -26.6% | –
COc1ccc(-c2cc(C(=O)N3CCN(c4ccc(F)cc4)CC3)no2)cc1 | 4.47% | –
Cc1ncoc1C(=O)N1CCCC(C(=O)c2ccc3c4c(cccc24)CC3)C1 (centres undefined) | 27.1% | –
O=C(CN1CCCC1)Nc1sc2c(c1C(=O)Nc1ccccc1)CCCC2 | – | 5.01 µM (active)
Cc1c(CC(=O)NCC(=O)NCC(=O)O)c(=O)oc2cc3oc4c(c3cc12)CCCC4 | -13.2% | –
Cc1cc(C(C)(C)C)n2nc(C)c(-c3ccccc3)c2n1 | -8.83% | –
CCS(=O)(=O)N1Cc2ccccc2CC1C(=O)Nc1nc2ccc(F)cc2s1 (centres undefined) | – | 4.47 µM (active)
O=C(O)c1ccc(/C=N/NC(=O)c2ccc(Br)cc2)cc1 | -14.5% | –
CN=C1S/C(=C\c2c(OC)cc(OC)cc2OC)C(=O)N1C | -16.9% | –
N=c1c2c(-c3ccccc3)c(-c3ccccc3)oc2ncn1Cc1ccco1 | 22.8% | –
FC(F)(F)c1ccc(-n2cn[nH]c2=S)cc1 | – | 10 µM (active)
Cc1[nH]c2ccccc2c1/C=N\NC(=O)Cn1nnc(-c2ccccc2)n1 | 7.95% [at 10 µM] | –

Compound | activity change, negative = inhibition | Potency
COc1ccc(N(Cc2cc3ccc(C)cc3[nH]c2=O)S(=O)(=O)c2ccccc2)cc1 | 27.2% | –
CC(=O)c1cccc(NC(=O)c2cc(C)nn2-c2ccccc2)c1 | 4.29% | –
O=C(CN1CCC(O)(c2cccc(C(F)(F)F)c2)CC1)NCCc1ccccc1 | 0.0393% | –
Cc1cc(-c2ccc(/C=N/n3cnnc3)o2)c([N+](=O)[O-])cc1C | 33.2% | –
CC1(C(=O)N/N=C/c2cc3c(cc2Br)OCO3)CC1(Br)Br (centres undefined) | 20% | –
O=C(c1cc2cc(Br)cc(Br)c2oc1=O)N1CCOCC1 | -31.5% | –
CCn1cc(/C=C(\NC(=O)c2cc(OC)c(OC)c(OC)c2)C(=O)N2CCN(C)CC2)c2ccccc21 | 0.404% | –
CC(=O)NCCC(=O)Nc1cc(S(=O)(=O)N2CCOCC2)ccc1N1CCOCC1 | 32.6% | –
CCN(CC)CCn1cnc2c1c(=O)[nH]c(=O)n2Cc1ccccc1 | 26% | –
CC1=C(C(N)=O)C(c2ccc3c(c2)OCO3)n2nc(-c3cccc(C)c3)nc2N1 (centres undefined) | – | 5.62 µM (active)
CCOC(=O)c1ccc(NC(=O)c2cccnc2)cc1 | 20.6% | –
O=C(Nc1sc2c(c1C(=O)O)CCC2)c1ccccc1F | 19.6% | –
CCCCC(c1nnnn1CS(=O)(=O)c1ccc(C)cc1)N1CCC(C(N)=O)CC1 (centres undefined) | -7.67% | –
CCOc1ccc(-c2n[nH]c(=S)n2/N=C/c2cc3c(cc2[N+](=O)[O-])OCO3)cc1 | -47.7% [at 10 µM] | –
CC(Sc1nnc(COc2ccccc2)n1-c1ccccc1)C(=O)O (centres undefined) | -6.73% | –
COc1ccc(-c2cc(=O)oc3cc(OC(C)C(=O)Nc4ccc(CN5CCOCC5)cc4)ccc23)cc1 (centres undefined) | 37.1% | –
COc1ccccc1Cn1c(CO)nc2ccccc21 | -33.8% | –
CC1CCN(S(=O)(=O)c2ccc3c(ccn3CC(=O)O)c2)CC1 | -0.22% | –
S=C(NCc1ccc(Cl)cc1)NC1CCCCC1 | – | 3.55 µM (active)
CSc1nc(-c2ccccc2)nc(C(Cl)Cl)n1 | – | 7.08 µM (active)
CN(C)c1ccc(S(=O)(=O)NCC(=O)NCC2CCCCC2)cc1[N+](=O)[O-] | -1.36% | –
CN(c1ccccc1)S(=O)(=O)c1cccc(NC(=O)Cc2c(F)cccc2Cl)c1 | 1.9% | –
COc1ccc(Cl)cc1CSc1ncn[nH]1 | -20.7% | –

Compound | activity change, negative = inhibition | Potency
CCOC(=O)c1[nH]cnc1C(=O)Nc1ccccc1C | – | 12.6 µM (active)
Cc1cc(=O)[nH]c(N/N=C/c2ccc3c(c2)OCCO3)n1 | -29.2% | –
CCOc1cc(NC(=O)c2ccccc2C(=O)O)c(OCC)cc1NC(=O)c1ccccc1F | 19.6% [at 1.91 µM] | –
Cc1nn(C)cc1C(=O)NNC(=S)Nc1ccc(Cl)cc1 | – | 11.2 µM (active)
CCCCCNC(=O)Cc1ccc(OC)cc1 | 10.8% | –
O=C(Cn1c(=O)sc2ccccc21)Nc1nc2c(s1)CCCC2 | 6.34% | –
O=C(Nc1c2c(nn1-c1cccc(Cl)c1)CS(=O)(=O)C2)c1cccs1 | -10.5% | –
O=C(O)c1ccccc1C(=O)NC1=NN(c2ccccc2)CC1 | 3.73% | –
COc1cc(CN2CCC(n3nccc3NC(=O)CCCc3ccccc3)CC2)ccc1O | 24.6% | –
COc1cc(N2C(=O)CSC2=S)cc(OC)c1OC | -36% | –
N#CC1=C(SCc2ccc(C#N)cc2)N=C(N)C(c2nc(-c3ccccc3)cs2)C12CCCCC2 (centres undefined) | – | 11.2 µM (active)
Cc1nc2ccccc2c(=O)n1NC(=O)c1ccccc1 | -41% | –
C=CCn1c(=S)[nH]c2scc(-c3ccco3)c2c1=O | – | 1.58 µM (active)
COCCNC(=S)N(CCc1c(C)[nH]c2ccc(C)cc12)Cc1cccnc1 | 5.98% | –
CN1C(=O)[C@H]2[C@@H](C3CC3)N3C(=O)CN(Cc4ccccc4)C(=O)[C@@]3(C)[C@H]2C1=O | -0.788% | –
COc1ccc(Cn2c(=O)cc(C)[nH]c2=S)cc1 | – | 11.2 µM (active)
C=C(C)COc1ccc(-c2n[nH]c(C)c2-c2ccccc2)c(O)c1 | – | 7.08 µM (active)
CC(=O)c1c(C)oc2ccc(NS(=O)(=O)c3ccccc3)cc12 | 13.9% | –
CCOC(=O)C1CCCN(C(=O)/C=C/c2ccc(OC)cc2)C1 (centres undefined) | 1.88% | –
Cc1cc(C)c2c(n1)nn1c(-n3ccnc3)cc(C)nc21 | – | 10 µM (active)
COC(=O)Cc1ccc(OCC(=O)Nc2ccc(OC(F)(F)F)cc2)cc1 | 26.2% | –
O=C(C1CC(=O)N(c2ccc(F)cc2)C1)N1CCN(c2ccccc2)CC1 (centres undefined) | 0.455% | –
O=C(O)c1ccc(S(=O)(=O)N2CCC(Cc3ccccc3)CC2)cc1 | -17.6% | –

Compound | activity change, negative = inhibition | Potency
Nc1nc(SCC(=O)Nc2ccc(Cl)cc2C(F)(F)F)n[nH]1 | 0.96% | –
Cc1cc(C)cc(N(CC(=O)NC2CCCC2)C(=O)CCC(=O)Nc2cc(C)on2)c1 | 2.25% | –
C=CCNC(=O)c1ccc2c3n(nc2c1)-c1ccc(C)cc1CO3 | – | 7.08 µM (active)
COc1ccc(NC(=O)C2C3CCC(O3)C2C(=O)O)cc1OC (centres undefined) | -29.4% | –
COc1ccc(OCc2cc(C(=O)NCC3(C)COC3)no2)c(Cl)c1 | 44% | –
Cn1c(CC(=O)Nc2ccccc2)nnc1SCC(=O)c1ccccc1 | – | 3.55 µM (active)
Cc1c(CC(=O)N2CCN(C(=O)C3COc4ccccc4O3)CC2)c(=O)oc2c(O)c(O)ccc12 (centres undefined) | -17.5% | –
COc1cc(/C=C2/C(=O)ON=C2C)ccc1OCc1cccc(F)c1 | -4.14% | –
CCOC(=O)CSc1nnc(CNC(=O)c2cccs2)n1-c1ccccc1 | 5% | –
CCCn1c(C(O)c2ccc(OCC)cc2)nc2ccccc21 (centres undefined) | -25.6% | –
NC(=O)c1c(NC(=O)CSc2nc(N)cc(=O)[nH]2)sc2c1CCCC2 | 11.5% | –
CCCc1ccc(OCC(O)CN2CCN(C(=O)OCC)CC2)cc1 (centres undefined) | 16.4% | –
CCOC(=O)c1c(NC(=O)c2ccc(N3CCOCC3)c([N+](=O)[O-])c2)sc(C)c1C | -0.447% | –
CC1=C/C(=N\S(=O)(=O)c2ccccc2)C(C(C)C)=CC1=O | -9.35% | –
COc1ccc(CCNS(=O)(=O)c2ccc(Cl)s2)cc1OC | -6.22% | –
Cc1ccc2[nH]c(=O)c(CC(=O)O)c(-c3ccccc3)c2c1 | -2.08% | –
CCCCCc1ccc(-c2ccc(OCC)cc2)nc1 | -33.7% | –
COc1ccc(C(=O)NC(=S)NNC(=O)c2c(-c3ccccc3)noc2C)cc1 | – | 6.31 µM (active)
COc1ccc(-c2csc(N3CCN(Cc4ccc5c(c4)OCO5)CC3)n2)cc1 | -0.746% | –
c1c2c(cc3sc(N4CCCCC4)nc13)OCCO2 | – | 0.794 µM (active)
O=C(NNc1ccccn1)c1ccc(Cl)nc1 | – | 12.6 µM (active)
CCn1c(=O)n(CC)c2cc(N3CCCC3)c(NC(=O)c3ccccc3Br)cc21 | 2.25% | –

Reference: PubChem BioAssay AID2551 (National Center for Advancing Translational Sciences (NCATS), 2010)
